An excerpt weighted towards active compounds, which were near 3.3% of everything screened.
Smad3 inh – Smad3 (human) transcription factor binding inhibition. AID 630. TR-FRET Smad3/Dy647-FoxH1 peptide binding, europium anti-His. 88,000 compounds, 0.29% hits. inhibition, % at 25 µM. P84022;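 active means compounds that reduce the energy-transfer binding signal between the protein and its labelled peptide by more than half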
ERb coact inh – blocks coactivator binding to human estrogen receptor beta; Q92731; TR-FRET ER-beta LBD / SRC1-Cy5 peptide binding; receptor agonist-loaded with 1 µM estradiol; inhibition, % at 25.6 µM; 86,000 compounds, 1.3% hits; AID 633;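 active means compounds whose percent inhibition of the receptor-coactivator binding signal exceeds about 50% in the single-dose screen, limit read from the data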
Target sequence (Q92731 whole entry, looked up, the tested form may be a part): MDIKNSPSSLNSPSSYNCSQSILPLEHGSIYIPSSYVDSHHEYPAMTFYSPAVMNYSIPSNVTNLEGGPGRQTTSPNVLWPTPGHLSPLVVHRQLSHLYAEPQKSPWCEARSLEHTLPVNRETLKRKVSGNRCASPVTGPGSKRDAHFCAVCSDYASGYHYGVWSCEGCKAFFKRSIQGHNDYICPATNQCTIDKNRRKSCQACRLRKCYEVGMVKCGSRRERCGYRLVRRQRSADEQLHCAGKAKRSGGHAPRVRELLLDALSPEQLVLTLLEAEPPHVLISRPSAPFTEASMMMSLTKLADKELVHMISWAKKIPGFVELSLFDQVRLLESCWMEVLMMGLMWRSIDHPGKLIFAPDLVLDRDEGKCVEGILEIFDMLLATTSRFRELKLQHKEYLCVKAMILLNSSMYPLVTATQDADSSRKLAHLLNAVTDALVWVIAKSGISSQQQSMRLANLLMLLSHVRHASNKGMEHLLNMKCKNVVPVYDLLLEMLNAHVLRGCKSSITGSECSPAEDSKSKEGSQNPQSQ
ERa coact pot – enhances coactivator binding to human estrogen receptor alpha. P03372. TR-FRET ERalpha-LBD/SRC-Cy5 coactivator binding, 2 h; 100 = basal binding, no effect. coactivator binding (% of control), % at 25.6 µM. 86,000 compounds, 1.3% hits. AID 639; in the data active means activity above about 200%;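 further: binding measured in presence of low estradiol as agonist stimulus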
FAK blocker – FAK (human) kinase inhibition; Q05397; biochemical FAK kinase activity assay; inhibition, %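 (tested at 7 µM)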; 97,000 compounds, 0.84% hits; AID 727; in the data active means inhibition above about 19%
ERa SRC1 inh – ER-alpha (human) coactivator binding inhibition | TR-FRET ER-alpha LBD / SRC-1 peptide, estradiol-bound | inhibition, % at 25.6 µM | 86,000 compounds, 1.7% hits | AID 629; in the data active means inhibition above about 50%
Numbers stand for hits; i = inactive; nt = not tested or not shown; [ ] = remark or other dose.

SMILES | Smad3 inh | ERb coact inh | ERa coact pot | FAK blocker | ERa SRC1 inh
CCN1CCc2nc(NC(=O)C(c3ccccc3)c3ccccc3)sc2C1 | i | i | i | i | i
Cc1nc(-c2ccc(O)c(O)c2)cs1 | i | 59 | i | i | i
CCc1nc(NCc2ccco2)c2oc3ccccc3c2n1 | i | i | i | 23 | i
CCSc1nnc(NC(=O)COc2ccccc2)s1 | i | i | i | i | i
NCCNc1ncnc2ccc(Cl)cc12 | i | nt | nt | nt | nt
COc1cc(NC(=O)C2CCCN2C(=O)C2CCC(C)CC2)cc(OC)c1OC (stereo not given) | nt | nt | nt | i | nt
OC(Cc1ccccc1)(Cc1ccccc1)c1ccccc1 | i | nt | nt | nt | nt
CCCCOC(=O)CSc1nnc(-c2cc(OC)c(OC)c(OC)c2)o1 | i | i | i | i | i
FC(F)(F)c1cccnc1N1CCN(c2ncnc3nc[nH]c23)CC1 | i | i | i | nt | 56.0[fluorescence artefact?]
c1ccc(OCc2nn3c(-c4n[nH]c5c4CCC5)nnc3s2)cc1 | i | 60.6[fluorescence artefact?] | i | nt | 66.7[fluorescence artefact?]
COc1ccc(CN2CC(C(=O)NCCCN3CCCCCC3)CC2=O)cc1 (stereo not given) | i | i | 203[fluorescence artefact?] | i | i
O=C1CSC(c2cn(-c3ccccc3)nc2-c2cc3ccccc3oc2=O)N1Cc1cccnc1 (stereo not given) | i | i | i | i | i
CCOC(=O)C1=C(c2ccccc2)O/C(=C(\C(=O)OC)C(F)(F)F)S1 | i | i | 270.2[fluorescence artefact?] | i | i
Cc1cc(=O)[nH]c(/N=C(\N)Nc2ccc(Cl)cc2)n1 | i | nt | nt | nt | nt
Cc1ccc(C)c(/C(=N/N=C(N)N)C2CC2)c1 | i | nt | nt | nt | nt
N#Cc1c(N2CCCCC2)nc(N)c2c(N)nc3c(c12)CC(c1ccccc1)O3 (stereo not given) | i | i | 216.9[fluorescence artefact?] | i | i
COC(=O)C1CCN(C(=O)Cc2ccc(OC)c(OC)c2)CC1 | i | i | i | i | i
O=C(CSc1nnc(-c2ccccc2)n1Cc1ccccc1)N1CCOCC1 | i | i | i | i | i
CSc1ccc(Cn2nnc(C(=O)Nc3ccc(C)c(C)c3)c2N)cc1 | i | i | i | i | i
Cc1nn(-c2ccccc2)c2sc(C(=O)OCN3C(=O)c4ccccc4C3=O)cc12 | i | i | i | nt | 59.7
OC[C@@H](O)[C@@H](O)[C@@H](O)[C@@H](O)c1nc2ccc(Cl)cc2[nH]1 | i | nt | nt | nt | nt
c1ccc(-n2c(SCC3CCCCO3)nnc2-c2cccs2)cc1 (stereo not given) | i | i | i | i | i
COc1cc(C(=O)Nc2ccccc2-c2nnn(CC(N)=O)n2)cc(OC)c1OC | nt | nt | nt | i | nt
CCCC(=O)Nc1c(C)nn(C(=O)CCC)c1C | i | i | 278[fluorescence artefact?] | i | i
Cc1c(C(=O)N2CCN(Cc3ccccc3)CC2)sc2ncnc(N3CCOCC3)c12 | i | i | i | nt | i
SMILES | Smad3 inh | ERb coact inh | ERa coact pot | FAK blocker | ERa SRC1 inh
Cc1ccc2oc(-c3cccc(NC(=O)c4cc(-n5cnnc5)ccc4Cl)c3)nc2c1 | i | i | 245 | i | i
Cc1c(C)c2cc(Cl)c(O)c(CN(C)C)c2oc1=O | i | i | i | i | i
CCOC(=O)Cc1csc(NC(=O)CSc2nnc(Cc3csc(N)n3)n2C)n1 | i | i | i | i | i
Cc1noc(C)c1C(=O)N1CCN(C(=O)c2sc3cc(Cl)ccc3c2Cl)CC1 | i | 68.6[fluorescence artefact?] | i | i | i
COc1ccc(-c2cc(-c3ccc(OC)cc3)c(C#N)c(SC)n2)cc1 | i | i | 458[fluorescence artefact?] | i | i
CCOC(=O)Cn1c(CN(C)Cc2ccccc2)nc2c1c(=O)n(C)c(=O)n2C | nt | nt | nt | 52.6 | nt
CC(=O)N(C(C)=O)c1ccc2nc(C)[nH]c(=O)c2c1 | i | i | 577[fluorescence artefact?] | i | i
C[N+]1(C)CCc2cc(O)c(O)cc2[C@H]1Cc1ccc(O)c(O)c1 | i | nt | nt | nt | nt
CC1(C)S[C@H]2[C@H](C(=O)O)N=C(Cc3ccccc3)N2[C@H]1C(=O)O | i | nt | nt | nt | nt
COc1nc(-c2ccc(Cl)cc2)ccc1-c1noc(-c2ccncc2)n1 | i | i | 369[fluorescence artefact?] | i | 65[fluorescence artefact?]
CCC(OC(=O)c1cccs1)C(=O)NCc1ccco1 (stereo not given) | i | i | i | i | i
CCn1c(=O)cc(OCC(=O)N2CCc3ccccc32)c2ccccc21 | i | i | 211.6[fluorescence artefact?] | nt | i
Cn1nc(SCC(=O)O)sc1=S | i | i | i | i | 70[fluorescence artefact?]
Cn1cnnc1SCC(=O)c1ccco1 | i | i | i | i | i
Cc1ccc(C2/C(=C(/O)c3ccccc3)C(=O)C(=O)N2CCN2CCOCC2)o1 (stereo not given) | i | i | i | i | i
O=C(O)CCC(=O)Nc1ccc(-c2nnc(-c3ccco3)o2)cc1 | i | i | i | i | i
Cn1c(SCC(=O)Nc2cccc(Br)c2)nnc1-c1cc2ccccc2o1 | i | i | 631[fluorescence artefact?] | i | i
N[C@@H](CSc1nc2ccccn2c1[N+](=O)[O-])C(=O)O | i | nt | nt | nt | nt
COc1ccc(CC(NC(C)=O)C(=O)NC2CCN(C(=O)NCc3ccccc3)CC2)cc1OC (stereo not given) | i | 87[fluorescence artefact?] | i | i | i
O=C(O)CSc1nnnn1-c1ccc2c(c1)OCCO2 | nt | nt | nt | i | nt
CCNC(=O)c1oc2c(c1C)C(=O)CC(C)(C)C2 | i | i | i | i | i
O=C(COC(=O)c1cccc(S(=O)(=O)N2CCc3ccccc3C2)c1)NCc1ccco1 | i | 53 | i | nt | 65
CC(C)CCn1c(SCC(N)=O)nc2c1c(=O)n(C)c(=O)n2C | i | i | i | i | i
CC1=CC(C)(C)Nc2ccc(C)cc21 | 73 | i | i | i | i
O=C(c1ccc2nc(-c3ccco3)c(-c3ccco3)nc2c1)N1CCN(c2ccccc2)CC1 | i | i | i | i | i
SMILES | Smad3 inh | ERb coact inh | ERa coact pot | FAK blocker | ERa SRC1 inh
Cc1ccc(C(=O)Nc2nc3ccccc3c(=O)s2)cc1 | i | 60.3 | i | i | i
COC(=O)c1ccc(CSc2nc3c(cnn3-c3ccc(C)c(C)c3)c(=O)[nH]2)o1 | i | i | i | i | 80
O=C(Nc1ccc(N2CCOCC2)cc1)Nc1ccc2nc(-c3ccco3)c(-c3ccco3)nc2c1 | i | 58.6[fluorescence artefact?] | i | i | 52.5[fluorescence artefact?]
COc1ccc(-n2nnnc2SCC(=O)c2ccc3c(c2)OCCO3)cc1 | i | i | 307.1[fluorescence artefact?] | i | i
Cc1nn(C)cc1CN(C)C(=O)c1nn2c(c1Cl)NC(c1cccs1)CC2C(F)(F)F (stereo not given) | i | i | i | i | i
CN(C)c1ccc(NC(=O)c2cc3c(=O)n4ccccc4nc3n2C)cc1 | i | 93[fluorescence artefact?] | i | i | 100[fluorescence artefact?]
COc1cc(CNCc2ccccn2)ccc1OCc1ccc(Cl)cc1Cl | nt | nt | nt | i | nt
Cn1ccnc1SCC(=O)Nc1ccc2nc(SCC(=O)NC3CC3)sc2c1 | i | i | i | i | 53.1
Nc1nc(-c2ccc3ccccc3c2)cc(-c2cc(-c3ccc4ccccc4c3)nc(N)n2)n1 | i | nt | nt | nt | nt
CC(C)CC(=O)Nc1ccc(OCC(=O)O)cc1 | i | i | i | i | i
Cc1ccc(CNc2oc(COc3ccccc3Cl)nc2C#N)cc1 | i | i | i | i | i

Screens from PubChem BioAssay.
